Reference: PubChem BioAssay (NCATS)
Where “and” joins values, the source holds several entries; their conditions need not be identical. Identical values can stand only once. Records with an inconclusive call do not appear. Calls of active or inactive are those of the source. Unless noted, calls follow the shape of the dose curve; as a rule, active = well fitted curve in the direction sought with a large enough effect; inconclusive = small, poorly fitted or top-dose-only effect, or another doubt; inactive = no such curve, though single readings can be large; an effect the other way counts as inactive or inconclusive.

Experiments:
[1] = HTS Assay for Allosteric Antagonists of the Human D2 Dopamine Receptor: Hit Validation in HTRF (AID 624455); also: potency is read from the fitted curve at half-maximal effect;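 also: stable D1 dopamine receptor cell line scored for blocking the D1 response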
Outline: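 Hits were examined in an HTRF assay using cells stably expressing the D1 dopamine receptor, scoring inhibition of the D1-mediated response. The preceding primary screen tracked calcium flux after an EC80 dopamine addition in force-coupled, inducible Hek293 Trex D2 cells.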

[2] = target: Peroxisome proliferator-activated receptor alpha (Homo sapiens) (UniProt Q07869); assay: qHTS assay for small molecule agonists of the peroxisome proliferator-activated receptor alpha (PPARalpha) signaling pathway (AID 651778); conditions: PathHunter PPARalpha complementation, chemiluminescence, 6 h; stronger effect = higher value; also: % of control where 0% means no effect
Outline: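 Enzyme-fragment complementation assay in which ligand-bound PPARalpha translocates and forms an active enzyme that generates chemiluminescence. Cells were plated overnight, exposed to compound for 6 hr at 37 C, and then given detection reagent for 60 min at room temperature.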

[3] = qHTS for compounds that reverse cellular toxicity of Amyloid beta (A-beta) peptide in yeast: LOPAC Validation Assay (AID 720559);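 also: plate controls were DMSO for no effect and equimolar ferric chloride plus clioquinol rescue for full effect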
Outline: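 OD600 growth readout after 48 hr at 30 C; A-beta-toxic yeast plus pinned compounds in medium. Normalization: DMSO = negative, equimolar FeCl3 + clioquinol = positive.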

[4] = qHTS for Activators of Parkin Expression: LOPAC Validation Assay (NLuc Reporter) (AID 720572;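 also: 0% = DMSO and 100% = positive control compound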)
Outline: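 Neuronal cells with a Parkin promoter-driven FLuc/NLuc coincidence reporter were treated 24 h at 37 C in 7-point dose response (LOPAC). NLuc luminescence read after FLuc; signals normalized to DMSO and positive control (100%).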

[5] = qHTS assay for small molecule agonists of the antioxidant response element (ARE) signaling pathway (AID 651741; active = well fitted activation curve with a large enough effect in the signal ratio; the % refers to the signal ratio; also: potency is read from the fitted curve at half-maximal effect; as to activation: % of control where 0% means no effect)
Outline: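 HepG2 ARE-bla cells plated at 2,000 cells/well and incubated 5 h at 37 C/5% CO2 received 23 nL compound in DMSO. After 16 h at 37 C, LiveBLAzer B/G FRET substrate was applied for 2 h at room temperature and fluorescence read.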

[6] = qHTS assay for small molecule activators of the p53 signaling pathway (AID 651743; active = well fitted activation curve with a large enough effect in the signal ratio, not every such curve was filed as active; the % refers to the signal ratio; also: potency is read from the fitted curve at half-maximal effect; as to activation: % of control where 0% means no effect); conditions: HCT-116 p53RE-bla, beta-lactamase FRET ratio, 16 h; activation: stronger effect = higher value
Outline: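 HCT-116 p53RE-bla, 4,000 cells/well; 5 h settle; cpd/DMSO 16 h, 37 C; LiveBLAzer B/G 2 h RT; fluorescence intensity.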

[7] = qHTS assay for environmental chemicals that activate the Aryl hydrocarbon Receptor (AhR) signaling pathway (AID 651777); conditions: 1A2-DRE human hepatoma cells, luciferase, 24 h; activation: stronger effect = higher value; also: % of control where 0% means no effect; nearly all actives have a fitted effect of over 15% in size
Outline: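 Reporter gene assay: hepatoma cells with DRE/CYP1A2-luciferase, 24 hr compound incubation at 37 C, 5% CO2, luminescence after One-Glo (30 min, RT).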

[8] = target: Arylsulfatase A (Homo sapiens) (UniProt P15289); assay: qHTS screen for enhancers of Arylsulfatase A (ASA1): LOPAC Validation Assay (AID 720538); also: potency is read from the fitted curve at half-maximal effect
Outline: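 Read-out: fluorescence at Ex=525/Em=598 nm after 1N NaOH final stop. Patient fibroblasts carrying ASA-I179S had 48h compound exposure, then 14h room-temperature pNCS hydrolysis (0.5mM final) in lysis buffer. Signal increase = enhanced activity.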

[9] = qHTS Assay for Identification of Small Molecule Agonists for NFkB Signaling Pathway. (AID 624478); also: 0% is about no effect
Outline: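 NFkB-bla ME-180 cells (beta-lactamase reporter under NFkB response element) were plated overnight, treated with compound plus TNF alpha at 10 pM final (its EC50) for 5 hrs at 37 C, then loaded with LiveBLAzer substrate for 2 hrs.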

[10] = qHTS Assay for Identification of Small Molecule Antagonists for NFkB Signaling Pathway. (AID 624479; calls by dose curve;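 also: pathway stimulated with TNF alpha; potency is read from the fitted curve at half-maximal effect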); conditions: NFkB pathway reporter cell assay, antagonist mode
[11] = Cell Proliferation Assay against the TMD8 Cell Line (AID 651645); conditions: TMD8 DLBCL cell line proliferation/viability; at 46.1 µM (top of the series);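 also: cells exposed to compound for 48 h before reading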
Outline: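 Luminescent ATP read-out (CellTiter-Glo, 15 min RT) after 48 h compound exposure of log-growing TMD8 cells at 37C; percent activity scaled between DMSO as 100% and 9.2 uM bortezomib final as 0%.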

[12] = Cell Proliferation Assay against the HBL1 Cell Line (AID 651646); conditions: HBL1 DLBCL cells; at 46.1 µM (top of the series);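 also: cells exposed to compound for 48 h before reading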
Outline: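 HBL1 ABC DLBCL cells, 500/well in RPMI with 5% FBS, treated for 48 h at 37C. Viability read by CellTiter-Glo luminescence, normalized to DMSO as 100% and 9.2 uM bortezomib as 0%.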

[13] = Cell Proliferation Assay against the TMD8 Cell Line (Caspase readout at 16 hrs) (AID 651712); conditions: TMD8 lymphoma cells, caspase activation luminescence; also: potency is read from the fitted curve at half-maximal effect
Outline: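 TMD8 cells in RPMI with 5% FBS were treated with compound for 16 h at 37 C, then caspase 3/7 activation was read by Caspase-Glo luminescence. Percent activity was scaled to DMSO (0%) and 9.2 uM bortezomib final (100%).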

[14] = qHTS assay for small molecule disruptors of the mitochondrial membrane potential - 1 hr assay (AID 651754; calls by dose curve; also: % is scaled to controls: 0 for no effect and ±100 for the full control effect; nearly all actives have a fitted effect of over 35% in size)
Outline: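 HepG2 cells, attached overnight at 37C, were exposed to compound or DMSO vehicle for 1 hr at 37C, 5% CO2, then stained with Mito-MPS dye for 30 min. Red aggregate versus green monomer fluorescence reports membrane potential.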

[15] = qHTS assay for small molecule disruptors of the mitochondrial membrane potential - 5 hr assay (AID 651755; calls by dose curve; also: % is scaled to controls: 0 for no effect and ±100 for the full control effect; nearly all actives have a fitted effect of over 40% in size)
Outline: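 HepG2 cells (2,000/well), attached overnight, exposed to compound 5 hr at 37C, then Mito-MPS dye 30 min. Fluorescence read for monomers (490/535 nm) and aggregates (540/590 nm).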

[16] = target: Tumor necrosis factor (Homo sapiens) (UniProt P01375); assay: qHTS assay to identify small molecules that stimulate Tumor Necrosis Factor-alpha (TNF-alpha) secretion (AID 651757; active = well fitted curve in the direction sought with a large enough effect in the signal ratio; the % refers to the signal ratio; also: 0% is about no effect)
Outline: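 THP-1 cells were exposed to compounds for 17 hrs at 37 C, after which secreted TNF-alpha was measured by homogeneous HTRF (TR-FRET) using cryptate- and XL665-labeled anti-TNF-alpha antibodies, read after 3 hr at room temperature.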

[17] = target: Nuclear receptor ROR-gamma (Homo sapiens) (UniProt P51449); assay: qHTS assay for small molecule antagonists of the retinoid-related orphan receptor gamma (ROR-gamma) signaling pathway (AID 651802); also: potency is read from the fitted curve at half-maximal effect; nearly all actives have a fitted effect of over 60% in size
Outline: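 CHO cells carrying TET-inducible ROR-gamma and an ROR response element–luciferase reporter were exposed to compound, then induced with doxycycline. After 16hr at 37C, luminescence was read; lower signal indicates antagonism.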

[18] = target: Tyrosine-protein kinase Yes (Homo sapiens) (UniProt P07947); assay: qHTS for small molecule inhibitors of Yes1 kinase: Primary Screen (AID 686947);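 also: plate controls were DMSO with enzyme for no effect and no-enzyme DMSO wells for full effect; nearly all actives have a fitted effect of over 60% in size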
Outline: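 ADP-Glo luminescence readout; final 4 nM Yes1, 0.1 mM ATP, 0.3 mg/mL poly(E4Y), Tris pH 7.5, MgCl2, DTT, Brij-35. 20 min compound preincubation, 60 min reaction at RT. Normalized to DMSO wells with and without enzyme.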

[19] = qHTS for small molecule inhibitors of Yes1 kinase: Counter Assay (AID 686950);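 also: no kinase present so only ADP-Glo detection of a fixed ADP amount is tested; luminescence from ADP-Glo reporting ADP in a fixed ATP and ADP mixture; 0% = DMSO wells with ATP plus ADP and -100% = ATP-only wells without ADP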
Outline: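 Enzyme-free detection counter-screen: compounds preincubated 20 min in buffer, then 0.08 mM ATP plus 0.02 mM ADP added for 60 min at room temperature; ADP-Glo luminescence. Buffer 50 mM Tris pH 7.5, 10 mM MgCl2, 150 mM NaCl; normalized to ATP+ADP and ATP-only controls.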

Sequence of Peroxisome proliferator-activated receptor alpha (Homo sapiens) (Q07869 whole entry, looked up, the tested form may be a part): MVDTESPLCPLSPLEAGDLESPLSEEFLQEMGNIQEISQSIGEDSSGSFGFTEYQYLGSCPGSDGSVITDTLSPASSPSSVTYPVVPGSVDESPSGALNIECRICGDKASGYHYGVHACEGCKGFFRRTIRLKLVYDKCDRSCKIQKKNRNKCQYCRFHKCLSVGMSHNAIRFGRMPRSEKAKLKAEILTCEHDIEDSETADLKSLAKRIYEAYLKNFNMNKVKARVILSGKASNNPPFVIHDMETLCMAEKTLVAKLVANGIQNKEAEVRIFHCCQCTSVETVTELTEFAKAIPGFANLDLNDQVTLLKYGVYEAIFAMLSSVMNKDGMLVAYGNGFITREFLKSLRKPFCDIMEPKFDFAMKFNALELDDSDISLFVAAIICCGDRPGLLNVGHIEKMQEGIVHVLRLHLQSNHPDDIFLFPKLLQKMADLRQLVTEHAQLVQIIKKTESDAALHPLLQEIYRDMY
Sequence of Arylsulfatase A (Homo sapiens) (P15289 whole entry, looked up): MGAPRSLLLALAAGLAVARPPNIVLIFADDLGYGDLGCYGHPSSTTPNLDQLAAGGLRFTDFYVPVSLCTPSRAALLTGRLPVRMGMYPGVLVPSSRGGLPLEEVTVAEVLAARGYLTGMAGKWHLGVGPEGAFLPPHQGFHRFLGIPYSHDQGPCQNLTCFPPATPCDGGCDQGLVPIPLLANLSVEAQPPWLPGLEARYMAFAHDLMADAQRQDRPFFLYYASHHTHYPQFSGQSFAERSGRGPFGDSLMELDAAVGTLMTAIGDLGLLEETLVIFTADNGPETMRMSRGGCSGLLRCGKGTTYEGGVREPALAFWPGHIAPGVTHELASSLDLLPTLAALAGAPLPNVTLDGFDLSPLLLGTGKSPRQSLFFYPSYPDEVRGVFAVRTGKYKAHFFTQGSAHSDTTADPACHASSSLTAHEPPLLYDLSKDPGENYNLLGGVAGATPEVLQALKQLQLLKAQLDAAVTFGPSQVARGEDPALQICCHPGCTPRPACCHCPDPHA
Sequence of Tyrosine-protein kinase Yes (Homo sapiens) (P07947 whole entry, looked up): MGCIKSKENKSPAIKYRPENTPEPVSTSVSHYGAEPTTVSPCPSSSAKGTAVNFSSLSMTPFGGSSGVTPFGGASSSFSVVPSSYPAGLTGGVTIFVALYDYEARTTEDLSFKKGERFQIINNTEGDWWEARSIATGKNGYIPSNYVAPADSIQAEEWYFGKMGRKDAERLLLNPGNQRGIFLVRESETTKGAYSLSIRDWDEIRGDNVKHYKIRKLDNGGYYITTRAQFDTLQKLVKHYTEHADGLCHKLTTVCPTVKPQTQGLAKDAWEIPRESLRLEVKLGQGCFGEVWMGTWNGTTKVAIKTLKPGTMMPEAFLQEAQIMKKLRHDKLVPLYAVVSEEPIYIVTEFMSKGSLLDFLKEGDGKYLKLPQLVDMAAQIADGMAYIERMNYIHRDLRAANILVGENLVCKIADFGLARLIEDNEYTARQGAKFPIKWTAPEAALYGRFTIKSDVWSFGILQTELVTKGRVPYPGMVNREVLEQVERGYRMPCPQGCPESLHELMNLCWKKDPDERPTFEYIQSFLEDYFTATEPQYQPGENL
Sequence of Nuclear receptor ROR-gamma (Homo sapiens) (P51449 whole entry, looked up): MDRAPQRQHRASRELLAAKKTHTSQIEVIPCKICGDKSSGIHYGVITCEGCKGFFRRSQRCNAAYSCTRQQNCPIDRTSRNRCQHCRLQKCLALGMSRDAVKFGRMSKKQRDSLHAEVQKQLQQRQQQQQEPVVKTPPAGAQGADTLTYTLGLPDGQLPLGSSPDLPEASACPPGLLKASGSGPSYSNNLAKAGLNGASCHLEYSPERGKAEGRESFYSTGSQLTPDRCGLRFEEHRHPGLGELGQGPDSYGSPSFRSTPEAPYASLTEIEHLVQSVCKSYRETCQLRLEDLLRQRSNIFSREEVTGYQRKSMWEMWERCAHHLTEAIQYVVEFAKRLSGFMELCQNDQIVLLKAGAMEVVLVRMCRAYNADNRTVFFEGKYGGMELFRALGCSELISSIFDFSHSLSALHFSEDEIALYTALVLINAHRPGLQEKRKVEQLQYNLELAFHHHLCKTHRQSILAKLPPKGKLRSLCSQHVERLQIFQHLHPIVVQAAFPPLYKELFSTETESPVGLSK
Sequence of Tumor necrosis factor (Homo sapiens) (P01375 whole entry, looked up): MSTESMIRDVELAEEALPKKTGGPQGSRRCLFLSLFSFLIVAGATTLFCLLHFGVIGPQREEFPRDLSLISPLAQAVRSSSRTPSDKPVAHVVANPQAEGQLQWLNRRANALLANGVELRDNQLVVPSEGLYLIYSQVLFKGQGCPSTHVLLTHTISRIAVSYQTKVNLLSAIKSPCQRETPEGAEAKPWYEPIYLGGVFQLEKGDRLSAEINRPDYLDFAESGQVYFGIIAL

CC(=O)[C@@]1(O)CC[C@H]2[C@@H]3CCC4=CC(=O)CC[C@]4(C)[C@H]3CC[C@@]21C
inactive: Potency [1] | max response [2] -2.31% | outcome [3] | Potency [4]

C[C@]12C=CC(=O)C=C1CC[C@H]1[C@@H]3C[C@@H](O)[C@](O)(C(=O)CO)[C@@]3(C)C[C@H](O)[C@@]12F
inactive: Potency [1] | Potency [5] | activation [6] -0.529% | activation [7] 0.771% | max response [2] 4.65% | Potency [8] | outcome [3] | Potency [4]

Nc1ncn([C@@H]2O[C@H](CO)[C@@H](O)[C@H]2O)c(=O)n1
22.1%: viability, percent of control [12]
inactive: Potency [1] | outcome [9] | Potency [14] | Potency [15] | outcome [16] | activation [7] 5.55% and 8.87% | max response [2] -2.48% and -2.55% | Potency [18] | outcome [19]
active: Potency [10] 16.8 µM | Potency [13] 14.8 µM | Potency [5] 1.37 µM and 1.88 µM | Potency [6] 6.31 µM | Potency [17] 3.35 µM
6.56%: viability (% of control) [11]

CNCCCN1c2ccccc2CCc2ccccc21
active: Potency [8] 21.3 µM
inactive: Potency [1] | outcome [3] | Potency [4]

CN1CCN(CC(=O)N2c3ccccc3C(=O)Nc3cccnc32)CC1
active: Potency [1] 3.66 µM
inactive: Potency [8]

Cc1ccc(Cl)c(Nc2ccccc2C(=O)O)c1Cl
inactive: Potency [1] | Potency [8] | outcome [3] | Potency [4]

CC(C(=O)O)c1ccc(CC2CCCC2=O)cc1 (stereo unspecified)
inactive: Potency [1] | Potency [8] | Potency [4]

COCC(=O)O[C@]1(CCN(C)CCCc2nc3ccccc3[nH]2)CCc2cc(F)ccc2[C@@H]1C(C)C
inactive: Potency [1] | outcome [3] | Potency [4]

c1ccc2c(c1)CCCC2C1=NCCN1 (stereo unspecified)
inactive: Potency [1] | outcome [3] | Potency [4]

CN(C)CCCN1c2ccccc2Sc2ccc(C(F)(F)F)cc21
inactive: Potency [1] | outcome [3] | Potency [4]

CC(C)[N+](C)(CCOC(=O)C1c2ccccc2Oc2ccccc21)C(C)C
inactive: Potency [1] | outcome [3] | Potency [4]

Nc1c2c(nc3ccccc13)CCCC2O (stereo unspecified)
inactive: Potency [1] | outcome [3] | Potency [4]

NC(N)=NC(=O)Cc1c(Cl)cccc1Cl
inactive: Potency [1] | Potency [8] | outcome [3] | Potency [4]

OC(CCN1CCCCC1)(c1ccccc1)C1CCCCC1 (stereo unspecified)
inactive: Potency [1] | Potency [8] | Potency [4]

CN(C)CCN(Cc1cccs1)c1ccccn1
inactive: Potency [1] | Potency [8] | Potency [4]

CC(C)COCC(CN(Cc1ccccc1)c1ccccc1)N1CCCC1 (stereo unspecified)
inactive: Potency [1] | outcome [3] | Potency [4]

Cc1nc2c([nH]1)c(=O)n(C)c(=O)n2Cc1ccco1
inactive: Potency [1] | outcome [3] | Potency [4]

CC(=O)OC(C)C[N+](C)(C)C (stereo unspecified)
inactive: Potency [1] | Potency [8] | Potency [4]

CC(C)NNC(=O)c1ccncc1
inactive: Potency [1] | Potency [8] | Potency [4]

C[C@H](CS)C(=O)N1CCC[C@H]1C(=O)O
inactive: Potency [1] | outcome [3] | Potency [4]

CC1=C(C)C(=O)C(CCCCC#CCCCC#CCO)=C(C)C1=O
inactive: Potency [1] | Potency [8] | outcome [3] | Potency [4]

CC(N=C(NC#N)Nc1ccncc1)C(C)(C)C (stereo unspecified)
inactive: Potency [1] | Potency [8] | Potency [4]

CN(C)C/C=C(/c1ccc(Br)cc1)c1cccnc1
inactive: Potency [1] | Potency [8] | Potency [4]

CC(C)(C)c1ccc(C(=O)CCCN2CCC(OC(c3ccccc3)c3ccccc3)CC2)cc1
inactive: Potency [1] | outcome [3] | Potency [4]

O=C(O)CN(CCN(CC(=O)O)CC(=O)O)CCN(CC(=O)O)CC(=O)O
inactive: Potency [1] | outcome [3] | Potency [4]

c1cnc(N2CCN(Cc3ccc4c(c3)OCO4)CC2)nc1
inactive: Potency [1] | Potency [8] | outcome [3] | Potency [4]

CCN1CCc2nc(N)oc2CC1
inactive: Potency [1] | outcome [3] | Potency [4]

NC/C=C/C(=O)O
inactive: Potency [1] | outcome [3] | Potency [4]

FC(F)(F)c1ccccc1-n1ccnc1
inactive: Potency [1] | outcome [3] | Potency [4]

CCCN(CCC)CCc1cccc2c1CC(=O)N2
inactive: Potency [1] | Potency [8] | outcome [3] | Potency [4]

O=C(CCCN1CCC(O)(c2cccc(C(F)(F)F)c2)CC1)c1ccc(F)cc1
inactive: Potency [1] | Potency [8] | Potency [4]

CNC1(C)C2CCC(C2)C1(C)C (stereo unspecified)
inactive: Potency [1] | outcome [3] | Potency [4]

C=CCc1ccccc1OCC(O)CNC(C)C (stereo unspecified)
inactive: Potency [1] | outcome [3] | Potency [4]

CN(C)CC/C=C1\c2ccccc2COc2ccccc21
inactive: Potency [1] | Potency [8] | outcome [3] | Potency [4]

CC(=O)[C@]1(O)Cc2c(O)c3c(c(O)c2[C@@H](O[C@H]2C[C@H](N)[C@H](O)[C@H](C)O2)C1)C(=O)c1ccccc1C3=O
inactive: Potency [1] | Potency [8] | outcome [3] | Potency [4]
